Experimental data from PubChem BioAssay AID2476 (The Scripps Research Institute Molecular Screening Center, 2010).
Calls of active or inactive are those of the source. How the calls were made is not given here.

assay: DNA binding via dye displacement – biochemical, fluorescence, dose response, counter-screen for HCV NS3 helicase inhibitor project, late-stage follow-up (AID 2476); details: DNA fluorescent intercalator displacement

SMILES	IC50
COc1ccc(C=NNC(=O)c2cc(O)c(O)c(O)c2)cc1COc1ccc(C(=O)OCC(C)C)cc1	> 79.4 µM (inactive)
COc1cc(C2C(C(=O)c3ccc(C)o3)=C(O)C(=O)N2c2cc(C)on2)ccc1OCc1ccccc1 (configuration not stated)	> 79.4 µM (inactive)
Cc1ccc(C(=O)C2=C(O)C(=O)N(Cc3ccco3)C2c2cccc(Cl)c2)o1 (configuration not stated)	> 79.4 µM (inactive)
CCCCCOc1ccc(C2C(C(=O)c3ccc(C)o3)=C(O)C(=O)N2c2cc(C)on2)cc1 (configuration not stated)	> 79.4 µM (inactive)
CCOc1cccc(C2C(C(=O)c3ccc(C)o3)=C(O)C(=O)N2Cc2ccccc2)c1 (configuration not stated)	> 79.4 µM (inactive)
COc1cccc(-n2c(SCc3cc(=O)oc4cc(O)c(O)cc34)nc3ccccc3c2=O)c1	> 79.4 µM (inactive)
Cc1cc(N2C(=O)C(O)=C(C(=O)c3ccc(C)o3)C2c2ccc(OCc3ccccc3)cc2)no1 (configuration not stated)	> 79.4 µM (inactive)
